# Laboratory results from PubChem BioAssay (NCATS).
# Where “and” joins values, the source holds several entries; their conditions need not be identical. Identical values can stand only once. Inconclusive results are not listed. A structure can be active in one record and inactive in another. Calls of active or inactive are those of the source. Unless noted, calls come from the whole dose curve; as a rule, active = well fitted curve in the direction sought with a large enough effect; inconclusive = small, poorly fitted or top-dose-only effect, or another doubt; inactive = no such curve, though single readings can be large; an effect the other way counts as inactive or inconclusive. Numbered stars: 1 amine (or outer) side, 2 acyl side, 3 side chain; on linkers, the order of the positions; unused ones are H or OH. Bridge positions count the residues as written; N and C are the ends. Square brackets hold non-standard residues; d marks the D form. Peptide text beside a SMILES is read from it. I, II: the chains in the order shown. Actinocin(9to1) = Cc1c2oc3c(C)ccc(C(=O)[*:1])c3nc-2c(C(=O)[*:2])c(N)c1=O; NMeV = CN[C@H](C(=O)O)C(C)C; Sar = CNCC(=O)O
# Key:
# [1] = qHTS assay for small molecule agonists of the antioxidant response element (ARE) signaling pathway measured by Nrf2-dependant transcriptional activity - cell viability counter screen (AID 720653; active = well fitted curve in the direction sought with a large enough effect in the repeat runs; an effect the other way counts as inactive or inconclusive; note: % is set by controls: 0 for no effect and ±100 for the full control effect); conditions: ARE-bla HepG2 viability, CellTiter-Glo ATP luminescence, 16 h; stronger effect = lower value
# Method in brief: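 Cytotoxicity counter screen: intracellular ATP quantified by CellTiter-Glo luminescence in the same ARE-bla HepG2 plates, after 16 h compound exposure and a 2 h beta-lactamase substrate step.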
# [2] = target: T1, Hexokinase-4 (Homo sapiens) + Glucokinase regulatory protein (Homo sapiens) (UniProt P35557+Q14397); assay: qHTS assay for inhibitors of recombinant human GCK-GKRP interaction: Diaphorase-coupled assay (AID 743205); conditions: G6PDH/diaphorase resorufin fluorescence; series mostly up to 57.5 µM
# T1 sequence (P35557 whole entry, looked up): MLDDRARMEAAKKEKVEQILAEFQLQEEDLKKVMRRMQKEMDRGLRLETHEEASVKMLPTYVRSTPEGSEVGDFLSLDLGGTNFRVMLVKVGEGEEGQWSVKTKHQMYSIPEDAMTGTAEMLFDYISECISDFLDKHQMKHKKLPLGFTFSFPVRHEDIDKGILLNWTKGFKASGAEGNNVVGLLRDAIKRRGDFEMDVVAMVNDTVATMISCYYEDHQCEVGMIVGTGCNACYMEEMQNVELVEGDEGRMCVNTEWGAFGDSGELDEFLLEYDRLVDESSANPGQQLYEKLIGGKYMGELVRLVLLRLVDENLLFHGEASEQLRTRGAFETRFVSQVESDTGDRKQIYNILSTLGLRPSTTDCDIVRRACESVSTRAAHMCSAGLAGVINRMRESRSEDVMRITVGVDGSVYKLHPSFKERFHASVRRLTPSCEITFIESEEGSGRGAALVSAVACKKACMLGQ
# T1 sequence (Q14397 whole entry, looked up): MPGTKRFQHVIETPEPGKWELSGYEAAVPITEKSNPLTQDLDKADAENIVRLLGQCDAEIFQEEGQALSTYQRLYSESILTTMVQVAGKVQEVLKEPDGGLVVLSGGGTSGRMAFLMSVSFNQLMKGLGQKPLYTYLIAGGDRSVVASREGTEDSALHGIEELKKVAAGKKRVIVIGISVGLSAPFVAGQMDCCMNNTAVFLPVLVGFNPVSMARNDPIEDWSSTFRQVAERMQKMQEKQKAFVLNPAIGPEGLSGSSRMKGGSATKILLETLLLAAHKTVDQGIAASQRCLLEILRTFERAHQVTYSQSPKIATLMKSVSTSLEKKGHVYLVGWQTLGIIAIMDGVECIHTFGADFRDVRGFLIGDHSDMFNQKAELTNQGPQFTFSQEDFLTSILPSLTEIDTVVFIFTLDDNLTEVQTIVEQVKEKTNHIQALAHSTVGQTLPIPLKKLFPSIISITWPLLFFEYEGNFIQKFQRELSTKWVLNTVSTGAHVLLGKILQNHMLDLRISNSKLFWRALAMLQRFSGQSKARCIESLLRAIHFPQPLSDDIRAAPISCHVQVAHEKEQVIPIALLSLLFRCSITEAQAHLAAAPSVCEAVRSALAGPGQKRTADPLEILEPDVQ
# Method in brief: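 Compounds pre-incubated 20 min with substrate, then 10 nM GST-GCK with 10 nM FLAG-GKRP added. GCK activity coupled via G6PDH and diaphorase to resorufin (5 mM glucose, 0.4 mM ATP, 0.15 mM NADP+, pH 7.6), read kinetically over 30 minutes at Ex 525/Em 590 nm.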
# [3] = target: T1, Hexokinase-4 (Homo sapiens) + Glucokinase regulatory protein (Homo sapiens); assay: qHTS assay for inhibitors of recombinant human GCK-GKRP interaction: ADP-Glo assay (AID 743206); conditions: ADP-Glo luminescence, 60 min, 0% = vehicle-only wells with enzyme present; series mostly up to 76.9 µM;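 note: plate controls were DMSO plus enzyme for no effect and no enzyme for full effect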
# Method in brief: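 Pin-transferred compounds meet a 15 nM GST-GCK/15 nM FLAG-GKRP/2 uM S6P mix (dispense concentrations). ATP is then added to 0.4 mM final with 5 mM glucose, and the reaction runs 60 min at room temperature. ADP is quantified luminescently.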
# [4] = qHTS assay for cell viability of HEK293 cells (AID 743288); conditions: ATP luminescence (CellTiter-Glo), 18 h, stronger effect = lower value; note: % is set by controls: 0 for no effect and ±100 for the full control effect; nearly all actives have a fitted effect of over 50% in size
# Method in brief: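 Steps: plate 2,000 parental HEK293 cells per well; incubate ≥5 h, 37 C; add compounds in DMSO; incubate 18 h, 37 C; add CellTiter-Glo; wait 30 min at room temperature; read luminescence.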
# [5] = qHTS assay for small molecule antagonists of the retinoid-related orphan receptor gamma (ROR-gamma) signaling pathway - cell viability counter screen (AID 720652; active = well fitted curve in the direction sought with a large enough effect in the repeat runs; an effect the other way counts as inactive or inconclusive;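 note: compound exposure lasted 16 hr before ATP read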; note: potency is the fitted concentration of half-maximal effect); conditions: RORgamma reporter cell line viability counter screen; series mostly up to 92.2 µM
# Method in brief: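 CHO RORE-LUC/TET-ROR line, 1,000 cells/well, 37 C 5% CO2 5 hr; cpd or DMSO + doxycycline induction, 16 hr. CellTiter-Glo, 30 min RT, luminescence = ATP content.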
# [6] = qHTS Assay for Identifying Gametocytocidal Compounds (AID 743244); note: potency is the fitted concentration of half-maximal effect;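 for max response: % is set by controls: 0 for no effect and ±100 for the full control effect; actives lower the fluorescent signal which means gametocytes are killed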; conditions: P. falciparum 3D7 stage III-V gametocytes, alamarBlue, 72 h; max response: stronger effect = lower value
# Method in brief: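 Fluorescence at Ex 525/Em 598 nm, recorded 24 h after alamarBlue addition, reports residual metabolic activity of 3D7 gametocytes (stages III–V) following 72 h compound exposure at 37 °C, 5% CO2.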
# [7] = qHTS assay for cell viability of the p53RE-bla HCT-116 cell line (AID 743292); conditions: p53RE-bla HCT-116 viability, ATP luminescence, 16 h; series mostly up to 95 µM; note: % is set by controls: 0 for no effect and ±100 for the full control effect; nearly all actives have a fitted effect of over 55% in size
# Method in brief: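 Intracellular ATP of p53RE-bla HCT-116 cells measured by luciferase luminescence following 16 h compound incubation at 37 C; DMSO-only wells served as vehicle controls.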
# [8] = qHTS profiling for inhibitors of Plasmodium falciparum (3D7) proliferation (AID 743322);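 note: infected erythrocytes exposed to compound for 72 h before lysis; 100% = DMSO vehicle wells and 0% = 0.29 µM artemisinin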; conditions: P. falciparum 3D7 proliferation; at 28.7 µM (top of the series) unless noted
# Method in brief: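 Parasite DNA was quantified by SYBR Green I fluorescence (ex 485, em 535 nm) after overnight lysis in saponin/Triton buffer at room temperature. Cultures at 0.3% parasitemia and 2.5% hematocrit were first exposed to compound for 72 h at 37 C; signals were normalised to artemisinin (0.29 uM) and vehicle wells.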
# [9] = qHTS profiling for inhibitors of Plasmodium falciparum (DD2) proliferation (AID 743323; call rule not given here); conditions: lower = more inhibition; at 28.7 µM (top of the series) unless noted
# Method in brief: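 SYBR Green fluorescence (ex 485, em 535 nm) of lysed cultures gives parasite DNA content; wells normalized to artemisinin (0.29 uM) and DMSO controls. Infected red cells: 0.3% parasitemia, 2.5% hematocrit, 72 h, 37 C.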
# [10] = qHTS profiling for inhibitors of Plasmodium falciparum (HB3) proliferation (AID 743324); conditions: Plasmodium falciparum HB3 blood-stage proliferation; at 28.7 µM (top of the series) unless noted;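 note: 100% = DMSO vehicle wells and 0% = artemisinin-treated control wells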
# Method in brief: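 SYBR Green fluorescence (485 ex/535 em) of lysed cultures, incubated overnight at room temperature in the dark, quantifies parasite DNA. Infected erythrocytes at 0.3% parasitemia and 2.5% hematocrit were exposed 72 h; values normalized to DMSO and 0.29 uM artemisinin controls.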
smiles,measurement,setting,value
Oc1ccc(O)cc1,max response,[1],-23.3% (inactive)
same,outcome,[2],inactive
same,outcome,[3],inactive
same,max response,[4],-28.2% (inactive)
COc1cccc2c1C(=O)c1c(O)c3c(c(O)c1C2=O)C[C@@](O)(C(C)=O)C[C@@H]3O[C@H]1C[C@H](N)[C@H](O)[C@H](C)O1,Potency,[5],13.3 µM (active)
same,Potency,[6],6.31 µM (active)
same,outcome,[7],inactive
C=C(CC)C(=O)c1ccc(OCC(=O)O)c(Cl)c1Cl,Potency,[5],inactive
same,max response,[1],6.68% (inactive)
same,max response,[4],-7.15% (inactive)
same,outcome,[7],inactive
CC1(C)CCC(NC(=O)[C@@H](N)CCC(=O)O)CC1,outcome,[2],inactive
same,outcome,[3],inactive
same,max response,[6],-7.5% (inactive) and 17.9% (inactive)
CC(=O)Oc1ccc(C(c2ccc(OC(C)=O)cc2)c2ccccn2)cc1,Potency,[5],inactive
same,max response,[1],4.78% (inactive)
same,max response,[6],7.87% (inactive)
same,max response,[4],-9.96% (inactive)
Cc1cc(=O)n(-c2ccccc2)n1C,max response,[1],-4.23% (inactive)
same,max response,[6],18.5% (inactive)
same,max response,[4],-2.36% (inactive)
same,outcome,[7],inactive
CC(C)(Oc1ccc(Cl)cc1)C(=O)O,max response,[1],10.5% (inactive)
same,max response,[6],6.9% (inactive)
same,max response,[4],-4.41% (inactive)
same,outcome,[7],inactive
CC(O)(P(=O)(O)O)P(=O)(O)O,max response,[1],-6.37% (inactive)
same,max response,[6],-10.1% (inactive)
same,max response,[4],-5.92% (inactive)
same,outcome,[7],inactive
COc1cc(NS(C)(=O)=O)ccc1Nc1c2ccccc2nc2ccccc12,outcome,[2],inactive
same,outcome,[3],inactive
same,Potency,[6],6.31 µM (active)
N[C@H](CO)C(=O)O,outcome,[2],inactive
same,outcome,[3],inactive
same,max response,[6],0.963% (inactive) and 16.2% (inactive)
"Cc1c2oc3c(C)ccc(C(=O)N[C@@H]4C(=O)N[C@H](C(C)C)C(=O)N5CCC[C@H]5C(=O)N(C)CC(=O)N(C)[C@@H](C(C)C)C(=O)O[C@@H]4C)c3nc-2c(C(=O)N[C@@H]2C(=O)N[C@H](C(C)C)C(=O)N3CCC[C@H]3C(=O)N(C)CC(=O)N(C)[C@@H](C(C)C)C(=O)O[C@@H]2C)c(N)c1=O (I: T[dV]P[Sar][NMeV] / II: T[dV]P[Sar][NMeV]; ester I:1-I:C, II:1-II:C; linker I:N-II:N via Actinocin(9to1))",Potency,[5],0.106 µM (active)
same,max response,[1],-29.7% (inactive) and -9.89% (inactive)
same,Potency,[6],0.0708 µM (active)
same,outcome,[7],inactive
C[C@]12CC[C@@H]3c4ccc(O)cc4CC[C@H]3[C@@H]1CC[C@@H]2O,max response,[1],-2.14% (inactive)
same,outcome,[2],inactive
same,outcome,[3],inactive
same,max response,[6],23.5% (inactive) and 41.3% (inactive)
same,max response,[4],-9.32% (inactive)
same,outcome,[7],inactive
CC(=O)O[C@]1(C(C)=O)CC[C@H]2[C@@H]3C[C@H](C)C4=CC(=O)CC[C@]4(C)[C@H]3CC[C@@]21C,Potency,[5],inactive
same,max response,[1],-14.4% (inactive) and -14.9% (inactive)
same,outcome,[7],inactive
COC1=CC(=O)C[C@@H](C)[C@]12Oc1c(Cl)c(OC)cc(OC)c1C2=O,Potency,[5],inactive
same,max response,[1],2.34% (inactive)
same,max response,[6],1.7% (inactive)
same,max response,[4],-14.5% (inactive)
same,outcome,[7],inactive
COc1cccc2c1C(=O)c1c(O)c3c(c(O)c1C2=O)C[C@@](O)(C(=O)CO)C[C@@H]3O[C@H]1C[C@H](N)[C@H](O)[C@H](C)O1,Potency,[5],23.7 µM (active)
same,Potency,[6],526 nM (active) and 2.82 µM (active)
same,max response,[6],-8.37% (inactive)
same,outcome,[7],inactive
same,remaining parasite growth % (stronger effect = lower value),[8],-4.76%
same,"activity, percent of control",[9],-2.65%
same,"remaining proliferation (% of control), lower = more inhibition",[10],-0.62%
O=C(O)CCCCC(=O)O,Potency,[5],inactive
same,max response,[1],6.35% (inactive)
same,max response,[6],-5.63% (inactive)
same,max response,[4],0.134% (inactive)
same,outcome,[7],inactive
CNCCC=C1c2ccccc2CCc2ccccc21,outcome,[2],inactive
same,outcome,[3],inactive
Oc1c(I)cc(Cl)c2cccnc12,max response,[1],-8.01% (inactive)
same,Potency,[6],7.94 µM (active)
CC(C)C[C@H]1C(=O)N2CCC[C@H]2[C@]2(O)O[C@](NC(=O)[C@@H]3C=C4c5cccc6[nH]c(Br)c(c56)C[C@H]4N(C)C3)(C(C)C)C(=O)N12,outcome,[2],inactive
same,outcome,[3],inactive
CC(O)C(=O)O (stereo not given),Potency,[5],inactive
same,max response,[1],-3.07% (inactive)
same,max response,[6],-6.68% (inactive)
same,max response,[4],1.72% (inactive)
same,outcome,[7],inactive
NC(=NCCCCCCN=C(N)/N=C(\N)Nc1ccc(Cl)cc1)/N=C(\N)Nc1ccc(Cl)cc1,Potency,[5],42.2 µM (active)
same,max response,[1],-4.14% (inactive)
same,Potency,[6],7.08 µM (active)
same,max response,[4],-23.7% (inactive) and -11.7% (inactive) and -27.9% (inactive)
CC/C(=C(/CC)c1ccc(O)cc1)c1ccc(O)cc1,max response,[1],6.27% (inactive) and -6.2% (inactive)
same,max response,[6],26.7% (inactive)
same,max response,[4],-28.4% (inactive) and -12.5% (inactive)
same,outcome,[7],inactive
